Source: PubChem BioAssay AID1159580 (chemical genetic matrix, 2015)
Several values for one entry are separate records, joined by “and”; a condition that tells them apart may be missing. Identical values can stand only once. In all, about 5,500 compounds went through this assay and about 2,000 (36%) were called active. Inconclusive results (about 18%) are left out. Cut-off read from the data, not from the text of the source: active = normalized growth mostly below about 0.91 (no sharp cut-off); inconclusive = no clear call, values can overlap the other calls; inactive = mostly above about 0.92. This is one part of the list.

Experiment: chemical genetic growth profiling, strain panel (AID 1159580);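 note: tested at 20 µM; growth read once vehicle control cultures reached saturation at 30 °C; 1 = growth at the plate median or of vehicle wells; lower values mean less growth of the strain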
Details: S. cerevisiae deletion strains, growth OD

Measured: normalized growth

COc1ccc2cc1Oc1ccc(cc1)C[C@H]1c3cc(c(OC)cc3CCN1C)Oc1c(OC)c(OC)cc3c1[C@H](C2)N(C)CC3
inactive: locus YAL013W, strain DEP1, active compounds read low 1.01 | locus YAL026C, strain drs2, active compounds read low 1 | locus YAL030W, strain snc1, active compounds read low 1.01 | locus YBL061C, strain skt5, active compounds read low 1.01 | locus YBR009C, strain hhf1, active compounds read low 0.982 | locus YBR023C, strain chs3, active compounds read low 1.01 | locus YBR171W, strain sec66, active compounds read low 1.02 | locus YBR229C, strain ROT2, active compounds read low 1.01 | locus YBR231C, strain swc5, active compounds read low 0.988 | locus YBR279W, strain paf1, active compounds read low 0.998 | locus YCL011C, strain gbp2, active compounds read low 0.988 | locus YCL016C, strain dcc1, active compounds read low 0.968 | locus YCL029C, strain bik1, active compounds read low 1.03 | locus YCL069W, strain vba3, active compounds read low 1.01 | locus YCR088W, strain abp1, active compounds read low 1.01 | locus YDL005C, strain med2, active compounds read low 1 | locus YDL035C, strain GPR1, active compounds read low 0.977 | locus YDL040C, strain nat1, active compounds read low 1 | locus YDL074C, strain BRE1, active compounds read low 0.972 | locus YDL101C, strain DUN1, active compounds read low 1.01 | locus YDL134C, strain PPH21, active compounds read low 1.01 | locus YDL185W, strain tfp1, active compounds read low 1.01 | locus YDL192W, strain arf1, active compounds read low 0.997 | locus YDR001C, strain nth1, active compounds read low 1.02 | locus YDR101C, strain arx1, active compounds read low 1.01 | locus YDR137W, strain rgp1, active compounds read low 0.998 | locus YDR150W, strain NUM1, active compounds read low 1.01 | locus YDR159W, strain sac3, active compounds read low 1.02 | locus YDR162C, strain NBP2, active compounds read low 0.974 | locus YDR195W, strain ref2 1.02 | locus YDR297W, strain sur2, active compounds read low 1 | locus YDR318W, strain mcm21, active compounds read low 1 | locus YDR334W, strain swr1, active compounds read low 1.01 | locus YDR335W, strain msn5, active compounds read low 0.999 | locus YDR392W, strain spt3, active compounds read low 0.79 | locus YDR502C, strain sam2, active compounds read low 0.99 | locus YEL003W, strain gim4, active compounds read low 0.998 | locus YEL037C, strain rad23, active compounds read low 0.989 | locus YEL061C, strain CIN8 (second series), active compounds read low 1.01 | locus YEL061C, strain CIN8, active compounds read low 1.01 | locus YER015W, strain faa2, active compounds read low 0.997 | locus YER016W, strain bim1, active compounds read low 1 | locus YER110C, active compounds read low 1.03 | locus YER111C, strain swi4, active compounds read low 0.997 | locus YER155C, strain BEM2 (second series), active compounds read low 0.887 | locus YER155C, strain BEM2, active compounds read low 1.03 | locus YER167W, strain BCK2, active compounds read low 0.964 | locus YGL078C, strain dbp3, active compounds read low 1.01 | locus YGL086W, strain mad1, active compounds read low 0.983 | locus YGL167C, strain pmr1, active compounds read low 1 | locus YGL173C, strain kem1, active compounds read low 1.02 | locus YGL227W, strain vid30, active compounds read low 0.997 | locus YGL240W, strain doc1, active compounds read low 1.01 | locus YGL248W, strain PDE1, active compounds read low 1 | locus YGL253W, strain hxk2, active compounds read low 1.01 | locus YGR078C, strain PAC10, active compounds read low 0.996 | locus YGR135W, strain pre9, active compounds read low 0.931 | locus YGR229C, strain SMI1, active compounds read low 0.993 | locus YGR252W, strain gcn5, active compounds read low 0.855 | locus YHR013C, strain ard1, active compounds read low 0.902 | locus YHR027C, strain rpn1, active compounds read low 1.02 | locus YHR030C, strain SLT2, active compounds read low 1.01 and 1 | locus YHR079C, strain IRE1 (second series), active compounds read low 1.01 | locus YHR079C, strain IRE1, active compounds read low 0.987 | locus YHR094C, strain hxt1, active compounds read low 1.02 | locus YHR129C, strain ARP1, active compounds read low 1.01 | locus YHR142W, strain chs7, active compounds read low 1.01 | locus YHR200W, strain rpn10, active compounds read low 0.989 | locus YIL066C, strain RNR3, active compounds read low 1 | locus YIL073C, strain SPO22, active compounds read low 1.31 | locus YIL125W, strain kgd1, active compounds read low 1.01 | locus YIR030C, strain dcg1, active compounds read low 1.02 | locus YJL092W, strain hpr5, active compounds read low 1.01 | locus YJL095W, strain BCK1 (second series), active compounds read low 1.02 | locus YJL095W, strain BCK1, active compounds read low 1.02 and 1.06 | locus YJL115W, strain asf1, active compounds read low 1.01 | locus YJL129C, strain trk1, active compounds read low 1.01 | locus YJL134W, strain LCB3, active compounds read low 1.02 | locus YJL154C, strain vps35, active compounds read low 1 | locus YJL164C, strain tpk1, active compounds read low 0.986 | locus YJL166W, strain qcr8, active compounds read low 0.984 | locus YJL168C, strain set2, active compounds read low 1.01 | locus YJL187C, strain SWE1 (second series), active compounds read low 1 | locus YJR043C, strain POL32, active compounds read low 0.996 | locus YJR066W, strain TOR1, active compounds read low 0.955 | locus YJR075W, strain HOC1, active compounds read low 0.924
active: locus YAL021C, strain ccr4, active compounds read low 0.853 | locus YBR021W, strain FUR4, active compounds read low 0.596 | locus YDR069C, strain doa4, active compounds read low 0.733 | locus YDR388W, active compounds read low 0.241 | locus YFR010W, strain ubp6, active compounds read low 0.854
